In the supplement of paper PMC9694430:

Columns and labels:
Experiment in all cases: thermal shift delta Tm vs DMSO control; higher = stronger stabilization (binding)
Details in all cases: 12.5 µM; protein concentration 2 µM
LOC_OS01G57100-cb003 = test system: LOC_OS01G57100-cb003
Summary of the method: (§1)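 The melting temperature shift given here is a triplicate mean, measured against protein that received only DMSO. Melting temperatures came from Boltzmann fits of differential scanning fluorimetry data on E. coli-expressed, purified rice kinase domain constructs. Each 19.5 μl well contained 2 μM kinase, 100 mM potassium phosphate pH 7.5, 150 mM NaCl, 10% glycerol, 5 × SYPRO Orange and compound in DMSO. Plates were scanned from 25°C to 95°C at 0.05°C/s.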

LOC_OS01G60330-cb001 = test system: LOC_OS01G60330-cb001
Summary of the method: as §1

LOC_OS01G60700-cb002 = test system: LOC_OS01G60700-cb002
Summary of the method: as §1

LOC_OS01G63280-cb003 = test system: LOC_OS01G63280-cb003
Summary of the method: as §1

LOC_OS01G67340-cb003 = test system: LOC_OS01G67340-cb003
Summary of the method: as §1

LOC_OS01G70970-cb002 = test system: LOC_OS01G70970-cb002
Summary of the method: as §1

LOC_OS02G07810-cb001 = test system: LOC_OS02G07810-cb001
Summary of the method: as §1

LOC_OS02G08530-cb003 = test system: LOC_OS02G08530-cb003
Summary of the method: as §1

LOC_OS02G14120-cb001 = test system: LOC_OS02G14120-cb001
Summary of the method: as §1

LOC_OS02G17970-cb001 = test system: LOC_OS02G17970-cb001
Summary of the method: as §1

LOC_OS02G45750-cb003 = test system: LOC_OS02G45750-cb003
Summary of the method: as §1

LOC_OS02G54510-cb004 = test system: LOC_OS02G54510-cb004
Summary of the method: as §1

LOC_OS03G04050-cb001 = test system: LOC_OS03G04050-cb001
Summary of the method: as §1

LOC_OS03G12390-cb001 = test system: LOC_OS03G12390-cb001
Summary of the method: as §1

LOC_OS03G27990-cb004 = test system: LOC_OS03G27990-cb004
Summary of the method: as §1

LOC_OS03G50450-cb001 = test system: LOC_OS03G50450-cb001
Summary of the method: as §1

LOC_OS03G50810-cb003 = test system: LOC_OS03G50810-cb003
Summary of the method: as §1

LOC_OS04G35114-cb001 = test system: LOC_OS04G35114-cb001
Summary of the method: as §1

LOC_OS04G38480-cb003 = test system: T1, LOC_OS04G38480-cb003
T1 sequence (whole entry): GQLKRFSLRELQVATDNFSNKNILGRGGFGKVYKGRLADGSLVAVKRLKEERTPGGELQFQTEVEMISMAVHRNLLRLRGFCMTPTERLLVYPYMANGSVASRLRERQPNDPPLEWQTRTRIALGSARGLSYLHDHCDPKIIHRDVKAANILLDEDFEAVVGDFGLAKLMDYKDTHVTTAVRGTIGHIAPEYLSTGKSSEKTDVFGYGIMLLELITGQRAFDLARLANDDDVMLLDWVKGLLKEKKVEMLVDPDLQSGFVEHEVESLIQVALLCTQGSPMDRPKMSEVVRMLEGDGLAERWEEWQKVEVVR
Summary of the method: as §1

LOC_OS04G41100-cb001 = test system: T2, LOC_OS04G41100-cb001
T2 sequence (whole entry): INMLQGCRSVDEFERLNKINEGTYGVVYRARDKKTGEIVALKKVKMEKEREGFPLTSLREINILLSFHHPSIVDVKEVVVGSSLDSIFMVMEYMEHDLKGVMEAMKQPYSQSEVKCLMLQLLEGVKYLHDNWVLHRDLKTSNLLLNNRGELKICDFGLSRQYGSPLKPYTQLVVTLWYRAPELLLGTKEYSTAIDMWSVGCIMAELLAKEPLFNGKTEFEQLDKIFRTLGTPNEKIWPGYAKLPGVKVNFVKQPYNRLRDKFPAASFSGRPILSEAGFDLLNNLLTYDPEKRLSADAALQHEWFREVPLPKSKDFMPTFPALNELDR
Summary of the method: as §1

Row | SMILES | thermal shift delta Tm (LOC_OS01G57100-cb003) [°C] | thermal shift delta Tm (LOC_OS01G60330-cb001) [°C] | thermal shift delta Tm (LOC_OS01G60700-cb002) [°C] | thermal shift delta Tm (LOC_OS01G63280-cb003) [°C] | thermal shift delta Tm (LOC_OS01G67340-cb003) [°C] | thermal shift delta Tm (LOC_OS01G70970-cb002) [°C] | thermal shift delta Tm (LOC_OS02G07810-cb001) [°C] | thermal shift delta Tm (LOC_OS02G08530-cb003) [°C] | thermal shift delta Tm (LOC_OS02G14120-cb001) [°C] | thermal shift delta Tm (LOC_OS02G17970-cb001) [°C] | thermal shift delta Tm (LOC_OS02G45750-cb003) [°C] | thermal shift delta Tm (LOC_OS02G54510-cb004) [°C] | thermal shift delta Tm (LOC_OS03G04050-cb001) [°C] | thermal shift delta Tm (LOC_OS03G12390-cb001) [°C] | thermal shift delta Tm (LOC_OS03G27990-cb004) [°C] | thermal shift delta Tm (LOC_OS03G50450-cb001) [°C] | thermal shift delta Tm (LOC_OS03G50810-cb003) [°C] | thermal shift delta Tm (LOC_OS04G35114-cb001) [°C] | thermal shift delta Tm (LOC_OS04G38480-cb003) [°C] | thermal shift delta Tm (LOC_OS04G41100-cb001) [°C]
1 | COc1cc2ncnc(Nc3ccc(F)c(Cl)c3)c2cc1NC(=O)/C=C/CN1CCCCC1 | 2.23 | 2.36 | 1.39 | 0.37 | 1.76 | 0.52 | 1.55 | 1.7 | 0.41 | 1.92 | 1.69 | 0.71 | 1.08 | 0.21 | 1.04 | 1.79 | 0.95 | 1.15 | 1.53 | 0.71
2 | COc1cc(Nc2ncc(F)c(Nc3ccc4c(n3)NC(=O)C(C)(C)O4)n2)cc(OC)c1OC [R406 (free base)] | 5.12 | 8.58 | 0.44 | 0.7 | 1 | 3.16 | 2.03 | 4.18 | 13 | 0.86 | 4.87 | 3.74 | 0.5 | 7.52 | 1.81 | 8.85 | 4.46 | 2.9 | 4.51 | 1.22
3 | Cn1cc(-c2ccc(F)c(C(F)(F)F)c2)nc1C1CCN(c2ncnc3[nH]ncc23)CC1 | 0.5 | 1.11 | 0.96 | -0.11 | 0.07 | 0.57 | 0.34 | 0.53 | 0.5 | 0.85 | 0.33 | 0.45 | 0.47 | -0.18 | 0.44 | 0.81 | 0.37 | 0.97 | 0.91 | 0.15
4 | COc1ccc(S(=O)(=O)N(CCO)c2ccccc2CN(C)C/C=C/c2ccc(Cl)cc2)cc1 [KN-93 Phosphate] | 2.05 | 2.19 | 0.56 | 0.11 | 0.92 | 0.38 | 0.44 | 0.66 | 0.97 | 0.03 | 0.73 | -0.27 | 0.31 | -0.19 | 0.2 | 0.48 | 0.29 | 0.92 | 1.75 | 0.58
5 | O=C1Nc2ccccc2/C1=C1/Nc2ccccc2C1=O [Indirubin] | 0.93 | 1.8 | 2.12 | 0.55 | 0.71 | 0.76 | 1.4 | 1.85 | -0.51 | 0.97 | 2.07 | 0.45 | 0.62 | 0.59 | 0.23 | 0.08 | 1.48 | 3.86 | 0.97 | 0.98
6 | O=C(Nc1cccc(C(F)(F)F)c1)c1cccc2cc(Oc3cc(CO)ncn3)ccc12 | 1.09 | 0.76 | 1.22 | 2.3 | 0.38 | 0.5 | 0.69 | 0.95 | 0.55 | 1.28 | 0.82 | 0.52 | 0.59 | -0.09 | 0.52 | 0.11 | 0.03 | 0.55 | 1.4 | 0.37
